# Bioassay records from PubChem.
# TRHR enhancer: TRH receptor (human) allosteric enhancement. P34981. TRHR cells, fluo-8 calcium fluorescence, EC20 TRH enhancement. enhancement, % at 2 µM. 360,000 compounds, 0.66% hits. AID 493056; in the data active = enhancement above about 30%; note: 0% is about no effect
# Target sequence (P34981 whole entry, looked up): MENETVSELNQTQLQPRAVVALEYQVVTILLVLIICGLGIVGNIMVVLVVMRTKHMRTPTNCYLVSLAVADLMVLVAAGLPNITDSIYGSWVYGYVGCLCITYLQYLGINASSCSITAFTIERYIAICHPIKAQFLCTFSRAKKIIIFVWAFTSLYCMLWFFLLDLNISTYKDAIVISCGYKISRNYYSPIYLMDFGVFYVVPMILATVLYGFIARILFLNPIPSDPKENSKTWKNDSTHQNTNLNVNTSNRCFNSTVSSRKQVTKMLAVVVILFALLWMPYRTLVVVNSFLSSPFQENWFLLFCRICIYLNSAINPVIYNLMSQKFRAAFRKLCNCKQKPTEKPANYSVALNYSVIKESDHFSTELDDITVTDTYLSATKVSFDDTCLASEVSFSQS
#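 Enhancer read-out: after compound pinning and an initial kinetic agonist-mode read, an EC20 of TRH (10 nM final) was injected and fluo-8 calcium signal (Ex 480/Em 530) followed at 1 s/cycle for 100 cycles in TRHR-expressing cells.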
# TRHR agonist: TRH receptor (human) agonism | P34981 | TRHR cells, calcium flux fluo-8, FDSS agonist mode | activation, % at 2 µM | 360,000 compounds, 0.18% hits | AID 493084; note: 0% is about no effect
#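 TRHR-expressing cells loaded with fluo-8 calcium dye; 23 nL library compound pin-transferred, kinetic FDSS fluorescence (Ex 480/Em 530) recorded about 180 s for agonist-induced calcium release, before a 10 nM TRH EC20 addition for potentiator mode.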
# D1 agonist: activates the human D1 dopamine receptor. HEK293 T-REx D1 cells, calcium flux, agonist mode. P21728. 360,000 compounds, 1% hits. activation, % at 2 µM; note: 0% is about no effect
#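 Inducible HEK293 T-REx D1 cells, force-coupled to calcium signalling, were plated at 4000 cells/well with tetracycline and held overnight at 30 C. After no-wash calcium dye loading, compound-evoked calcium rise over 180 s flagged agonists.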
# D1 antagonist: antagonists of human D1 dopamine receptor | HEK293 TREx D1 cells, calcium flux, dopamine EC80; hits give low values | activity change, negative = inhibition, % at 10 µM | 360,000 compounds, 3.2% hits; in the data active = activity change below about -30%; note: % is set by controls: 0 for no effect and ±100 for the full control effect
#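 Inducible Hek293 Trex D1 cells (tetracycline, overnight, 30 C). Calcium dye 30–90 min RT. Antagonist mode: EC80 dopamine added after 180 s compound read.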
# D1 PAM: human D1 dopamine receptor positive modulation; P21728; HEK293 TREx D1 cells, calcium flux, dopamine EC20 potentiation; potentiation, % at 10 µM; 360,000 compounds, 0.036% hits; in the data active = potentiation above about 30%; note: 0% is about no effect
# GRP78 ERSR act: induces the endoplasmic reticulum stress response in human glioma cells; U87-MG GRP78 promoter luciferase reporter, 16 h; Potency, µM, inactives show at the highest dose activation, hits mostly activators; 420,000 compounds, 0.02% hits; AID 602332; active = well fitted activation curve with a large enough effect; note: potency is the fitted concentration of half-maximal effect; series mostly up to about 76 µM; % of control where 0% means no effect; nearly all actives have a fitted effect of over 35% in size
#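 Stably transfected U87-MG human glioma cells carrying a GRP78-based luminescent sensor were seeded at 1000 cells/well, pin-dosed with compounds and incubated 16 h. Luciferase reagent was then added, and end-point luminescence was read after 10 min at room temperature.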
# * hit, by the source's call; / = not tested or not shown. The list is not random: actives were taken first. Their share in the collection is about 4%. Cut-off read from the data, not from the text of the source, unless noted: active = activation above about 30%; inactive = the rest.
SMILES,TRHR enhancer,TRHR agonist,D1 agonist,D1 antagonist,D1 PAM,GRP78 ERSR act
COc1ccc(C(CNC(=O)C2CC(=O)N(Cc3ccccc3)C2)N2CCOCC2)cc1 (stereo not given),-2,2,5,8,1,-4%
O=C(NCc1cccc(Cl)c1)c1cc2c(s1)-c1ccccc1OC2,2,1,4,-50*,-8,-2%
CCCNC(=O)c1ccc2c(c1)CCN2S(C)(=O)=O,-2,1,1,/,-4,-3%
CCN1CCN(c2cc(=O)n(C3CCCCC3)c(=O)[nH]2)CC1,34*,0,1,-9,-3,-3%
Cc1nn(CCc2nn[nH]n2)c2nc(-c3ccc(Br)cc3)cc(C(F)(F)F)c12,-3,-2,4,-36*,-2,-8%
COc1ccc2[nH]c(C(=O)N3CCNCC3)cc2c1OC,5,0,2,-41*,-4,-3%
CCN1C(=NCc2cccc(Cl)c2)N[C@@H](c2cccc(C(F)(F)F)c2)C(C(=O)OC)=C1C,/,/,/,/,/,-12%
O=C(NC(=S)NNC(=O)c1ccco1)c1ccc(Br)cc1,-5,1,47*,5,-3,2%
Cc1cccc(OCCNc2ccc(C(F)(F)F)cc2[N+](=O)[O-])c1,-2,1,9,6,-5,4%
Cc1cccc(N2CCN(C(=O)c3nn(C)c4c3CS(=O)(=O)c3ccccc3-4)CC2C)c1 (stereo not given),-12,0,1,-6,0,-4%
COC(=O)c1[nH]c2cccc(OC)c2c1NC(=O)CCN1CCN(c2ccccc2F)CC1,-1,0,4,-57*,-9,/
CCCC1=NN2C(=N)/C(=C\c3ccc(SCc4ccco4)o3)C(=O)N=C2S1,-8,17,63*,3,-3,-3%
O=S(=O)(c1cccc(-c2nnc3n2CCCCC3)c1)N1CCCC1,34*,1,2,-11,-2,-4%
COc1ccc(NC(=O)CCS(=O)(=O)c2ccc(OC)cc2)cc1,5,-2,-1,-42*,-12,0%
Cc1cccc(CCNC(=O)C2CCC(=O)N(Cc3ccccc3F)C2)n1 (stereo not given),/,/,/,/,/,-5%
c1ccc2c(c1)nc(N1CCOCC1)c1c3ccccc3[nH]c21,-5,0,4,-57*,-4,-1%
O=C(N/N=C/c1ccc(-c2ccccc2C(=O)O)o1)c1cccs1,-9,0,3,-9,-3,-2%
CCOc1ccc(C[C@H]2NC(=O)CCSSC[C@@H](C(=O)N3CCC[C@H]3C(=O)N[C@@H](CCCN)C(=O)NCC(N)=O)NC(=O)[C@H](CC(N)=O)NC(=O)[C@H]([C@@H](C)O)NC(=O)[C@H]([C@@H](C)CC)NC2=O)cc1,/,/,/,/,/,-3%
O=C(Nc1nnc(SCc2ccc(Cl)cc2)s1)c1cnccn1,3,0,4,-36*,0,-2%
CCCCCCCCCCCCCCCC[n+]1cccc(C(=O)N(CC)CC)c1,2,0,279*,-21,15,-7%
O=Cc1cn(CC(O)Cn2cc(C=O)c3ccccc32)c2ccccc12,-7,0,4,-15,-7,-4%
O=C(N/N=C/c1ccc(OC(=O)c2ccccc2)c([N+](=O)[O-])c1)c1ccc(O)cc1,-3,-1,4,-33*,-10,5%
CCNC(=S)N(CCO)Cc1cc2cc3c(cc2[nH]c1=O)OCO3,34*,0,0,-22,-2,-1%
CC(C)c1ccc(S(=O)(=O)N2CCN(C(=O)c3ccncc3)CC2)cc1,1,0,10,-31*,/,-5%
O=C(CC1C(=O)NCCN1C(=O)Nc1ccc(Cl)cc1)Nc1ccc(F)cc1 (stereo not given),-4,0,2,-51*,-8,-5%
SMILES,TRHR enhancer,TRHR agonist,D1 agonist,D1 antagonist,D1 PAM,GRP78 ERSR act
CN(C)c1ccc(/C=N/NC(=O)c2sccc2-n2cccc2)cc1,2,0,0,-1,1,5%
CCc1c(C)sc(NC(=O)c2cc(C3CC3)on2)c1C#N,5,1,0,-37*,-3,2%
Clc1ccc(/C=C/c2ccnc3ccccc23)c(Cl)c1,/,/,/,/,/,-1%
COc1ccc(C2N(C(=O)CN3CCCC3)CCCN2S(=O)(=O)c2ccccc2)cc1 (stereo not given),4,-1,32*,8,3,-6%
COc1ccc(OC(=O)COc2cc(C)ccc2C)cc1,-3,0,6,2,0,-6%
CC(C)CN(CC(C)C)S(=O)(=O)c1ccc(C(=O)Nc2sc3c(c2C(N)=O)CCN(C(C)C)C3)cc1,9,18,54*,28,-2,-10%
O=C(O)c1ccc(CSc2nc(-c3ccc(Cl)cc3)cc(C(F)(F)F)n2)cc1,-3,0,37*,-4,-3,-1%
Cc1ccc(S(=O)(=O)N(C)C)cc1NC(=O)C(C)N(C)CCOc1ccc(Cl)cc1 (stereo not given),19,-2,30*,-19,/,-2%
COc1ccc(C2(CNC(=O)C(=O)Nc3ccc(F)cc3)CCCC2)cc1OC,32*,1,-1,6,-1,-1%
Cn1ccc2cc(-c3ccc4ncnc(NCc5cccc(F)c5)c4c3)ccc21,7,0,2,6,7,/
CCCCn1c(N)c(N(CC)C(=O)C2CCCC2)c(=O)[nH]c1=O,36*,0,3,7,-3,-2%
O=C(Nc1ccc(F)cc1)C1CCN(S(=O)(=O)c2cccs2)CC1,-6,-1,13,-40*,-1,-2%
CCN(CC)c1ccc(-c2nnc(SCC(=O)NCc3ccco3)n2CC)cc1,/,/,/,/,/,0%
C=CCC1NS(=O)(=O)OC(CCCC)C1O (stereo not given),34*,0,2,12,4,-1%
CNC(=O)c1c[nH]c2ccc(S(=O)(=O)Nc3cccc(SC)c3)cc2c1=O,3,1,3,-86*,2,-6%
Cc1ccc(OCC(=O)Nc2ccc(NC(=O)c3ccccc3)c(C)c2)cc1,1,-1,4,-2,4,0%
Cc1ccc(/C=C/C2=NN(C)C(=O)CC2)cc1,30*,0,0,-27,-3,-4%
CN(C)c1ccc(NS(=O)(=O)c2ccc(-c3csnn3)cc2)cc1,3,0,30*,0,-4,-2%
CCOC(=O)CSc1nc(C)c(C(=O)OCC)s1,-1,0,2,-35*,7,-4%
